In PubChem BioAssay (NCI):
Compounds without any hit were thinned out: in the full panel of roughly 83,000, 20% have a hit.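 96-well plates, one dose, 48 hours. Percent growth reported; active if below 10.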 Values without a mark were called inactive. Active and inactive are the calls of the source.

Tests used:
Experiment in all cases: NCI-60 one-dose screen, 48 h (100 = growth as untreated, 0 = no growth, -100 = all killed)
Conditions in all cases: 10 µM unless noted
HCT-15 colon = test system: HCT-15 colon
HT29 colon = test system: HT29 colon
SNB-19 CNS = test system: SNB-19 CNS
U251 CNS = test system: U251 CNS
PC-3 prostate = test system: PC-3 prostate
SK-MEL-5 melanoma = test system: SK-MEL-5 melanoma
UACC-62 melanoma = test system: UACC-62 melanoma
LOX IMVI melanoma = test system: LOX IMVI melanoma
SK-MEL-28 melanoma = test system: SK-MEL-28 melanoma

Row | SMILES | growth (HCT-15 colon) | growth (HT29 colon) | growth (SNB-19 CNS) | growth (U251 CNS) | growth (PC-3 prostate) | growth (SK-MEL-5 melanoma) | growth (UACC-62 melanoma) | growth (LOX IMVI melanoma) | growth (SK-MEL-28 melanoma)
1 | COc1cc(/C=C2/C(=O)Nc3ccc(Cl)cc32)ccc1OCc1ccc(Cl)cc1 | 86.5% | 94.1% | 91.3% | 50.7% | 84.2% | 89.2% | 70.2% | 68.3% | 103%
2 | O=C1Nc2cc(Cl)ccc2/C1=C\c1ccc(OCc2ccccc2)cc1 | 95% | 105% | 103% | 104% | 88.2% | 97.2% | 95.9% | 92.7% | 103%
3 | CC1CCN(CC(=O)Nn2c(COc3ccccc3)nc3ccccc3c2=O)CC1 | 56% | 73.1% | 86.4% | 81.4% | 94.3% | 82.9% | 69.3% | 85.3% | 92.8%
4 | COc1cccc2c1[C@H](OC)[C@]13O[C@@]1(C2=O)[C@H](O)[C@H](C)[C@@](O)(C(=O)[C@@H]1O[C@H]1C)[C@@H]3O | -14.8% (active) | -28.9% (active) | 1.38% (active) | -13.3% (active) | -19.4% (active) | -97.7% (active) | -45.5% (active) | -62% (active) | -10.4% (active)
5 | N#C/C(=C\c1cccc2c1OCO2)C(=O)Nc1sc2c(c1C#N)CCCC2 | 102% | 124% | 95.4% | 96.9% | 109% |  | 90.8% | 104% | 102%
6 | Cn1c(SCC(=O)c2ccc(F)cc2)nc2ccccc2c1=O | 104% | 101% | 96.9% | 95.3% | 94.8% | 91.6% | 82.2% | 96.3% | 105%
7 | CCNCCOc1ccc(/C(=C(/CC)c2ccc(Cl)cc2)c2ccc(OCCCN(C)C)cc2)cc1 | -84.8% (active) | -36.4% (active) | -86% (active) | -70.7% (active) | -56.4% (active) | -95.2% (active) | -90% (active) | -89.2% (active) | -94.3% (active)
8 | CC(C)(O)c1cncc(-c2ccc3ncc(C#N)c(N4CCc5cc(F)c(Cl)cc54)c3c2)c1 | 9.91% (active) | 9.96% (active) | 11.2% | 20.1% | 11.9% | -22.4% (active) | -7.62% (active) | 5.41% (active) | 9.63% (active)
9 | Cc1ccc(-c2csc(N/N=C/c3cccs3)n2)cc1 | 59.1% | 99.4% | 101% | 85.8% | 68.2% | 72.8% | 88.9% | 94.5% | 102%
10 | Nc1ncc(-c2ccc3ncnc(NCc4ccccc4)c3c2)cn1 | 42.8% | 55.3% | 52% | 64.1% | 34.7% | 48.6% | 44.8% | 38.6% | 57.6%
11 | COc1cc(C(=O)c2cc(C(C)=O)c3c(C)cccn23)cc(OC)c1OC | 88.6% | 103% | 78.7% | 96.7% | 90.2% | 97.1% | 70.5% | 96.7% | 103%
12 | COc1ccc(/C=N/N=C(/c2ccccc2)c2ccc3nc(-c4ccc(Cl)cc4)[nH]c3c2)cc1 | 59.7% | 65.7% | 84.2% | 79.4% | 54.7% | 81% | 91.9% | 77.6% | 88.4%
13 | C#CCN(C)CCCOc1ccc(NC(=O)CCCCCCC(=O)NO)cc1Cl | 64.9% | 10.5% | 30.3% | 8.98% (active) | 26.5% | -4.82% (active) | -28.9% (active) | -61.4% (active) | 27.1%
14 | Cn1cc(-c2nn3cc(-c4ccncc4)nc3s2)c2cc(Br)ccc21 | 18% | 4.54% (active) | 81.7% | 54.7% | 30.2% | 57.9% | 61.5% | 52.5% | 94.2%
